Hits are enriched below; roughly 9.3% of the tested compounds scored in any of these assays.
VACV mCherry inh: inhibitors of vaccinia virus infection (mCherry reporter signal); Vaccinia virus mCherry reporter infection, fluorescence; Potency, µM (doses to about 36.5 µM), for the others: top-dose activity change, negative = inhibition, actives largely listed as inhibitors; actives 0.63% (n = 310,000); AID 720579; calls by dose curve; tested in A549 cells; note: potency is the fitted concentration of half-maximal effect; nearly all actives have a fitted effect of over 35% in size
HCV inh: inhibitors of hepatitis C virus infection | Huh7.5.1 HCVcc-Cre infection, luciferase reporter, 44 h | Potency, µM (highest dose often 41.8 µM), inactives show at the top dose activity change, negative = inhibition, hits mostly inhibitors | actives 3.4% (n = 340,000) | AID 651820; note: potency is the fitted concentration of half-maximal effect
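1,000 cells/well; 4 h culture; + compound; + HCVcc-Cre (~0.5 moi); 44 h; luciferase substrate, RT 15 min; read 15 sec.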
Vaccinia Venus: inhibitors of vaccinia virus (Venus reporter). Vaccinia virus Venus reporter expression, fluorescence. Potency, µM (doses to about 36.5 µM), without a hit: top-dose activity change, negative = inhibition, actives largely listed as inhibitors. actives 0.46% (n = 330,000). AID 720580; calls by dose curve; tested in A549 cells; note: potency is the fitted concentration of half-maximal effect; nearly all actives have a fitted effect of over 30% in size
HCMV antiviral: blocks human cytomegalovirus replication | HFF cells, HCMV-luciferase reporter, 72 h; active compounds read low | activity change, negative = inhibition, % at 57.5 µM | actives 4.5% (n = 410,000); in the data active = activity change below about -60%; inconclusive = no clear call, values can overlap the other calls; inactive = above about -39%
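Two compound doses tested in HFFs infected with HCMV-luciferase, MOI 1 PFU/cell, 72 h at 37C. Lysate luminescence read with OneGlo; data normalized against buffer-only and 10uM Salinomycin inhibitor controls.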
FMDV antiviral: foot and mouth disease virus antiviral activity; FMDV antiviral cell-based qHTS; Potency, µM (doses to about 57.9 µM), inactives show at the highest dose activity change, negative = inhibition, usual class: inhibitors; actives 1.2% (n = 410,000); calls by dose curve; tested in HEK293T cells; note: read-out not given here; potency is the fitted concentration of half-maximal effect; nearly all actives have a fitted effect of over 45% in size
Sm TGR inh: S. mansoni TGR enzyme inhibition; purified TGR, DTNB reduction, TNB absorbance 405 nm; Potency, µM (top dose mostly 114 µM), for inactives: at the top dose activity change, negative = inhibition, actives largely listed as inhibitors; actives 3% (n = 360,000); AID 485364; note: potency is the fitted concentration of half-maximal effect; nearly all actives have a fitted effect of over 60% in size
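TGR 20 nM + NADPH 100 uM (dispensed conc.), cpd preinc 15 min RT; start with NADPH (500 uM addition) then DTNB (15 mM addition). Kinetic TNB absorbance, 405 nm filter. Four-parameter Hill fit across titration.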
* = called active by the depositor; i = inactive; u = inconclusive; x = no result shown; [ ] = another dose, or the depositor's remark. Unless noted, calls come from the whole dose curve; as a rule, active = well fitted curve in the direction sought with a large enough effect; inconclusive = small, poorly fitted or top-dose-only effect, or another doubt; inactive = no such curve, though single readings can be large; an effect the other way counts as inactive or inconclusive. % is set by controls: 0 for no effect and ±100 for the full control effect.

SMILES | VACV mCherry inh | HCV inh | Vaccinia Venus | HCMV antiviral | FMDV antiviral | Sm TGR inh
CC(=O)NC(=C(Cl)Cl)S(=O)(=O)c1ccccc1 | 7.9µM* | u | 8.9µM* | -99* | 22µM* | u
CCCN(CC1CC1)C(=O)CSc1ncnc2sc(C)c(C)c12 | -11% | u | -16% | -83* | u | -5%
COc1ccc(-n2c(-c3ccccc3)c[n+]3c2CCC3)cc1 | -1% | 10µM* | -27% | -78* | u | 10%
COCCn1c(C)cc(/C=C(\C#N)C(=O)OCC(=O)Nc2ccc(S(N)(=O)=O)cc2)c1C | i | u | -1% | -1 | -13% | 40µM*
O=C(c1ccc(F)cc1)N1CCN(c2ccc([N+](=O)[O-])c(N3CCOCC3)c2)CC1 | -3% | -22% | -18% | 9 | -22% | 1%
O=C(NCc1nc2ccccc2[nH]1)C1=C[C@H](C2CCCCC2)C[C@H](OCc2ccc(CO)cc2)O1 | -4% | -28% | u | -70* | -46% | 0%
CCOC(=O)NC(=O)CSc1ccccn1 | -12% | 20% | -8% | -22 | x | 0%
CC(C)c1ccc(NC(=O)Nc2nc(C(C)N)cs2)cc1 (centres undefined) | 4% | x | -9% | 8 | -5% | x
CCCSc1nc2cc(OC)c(OC)cc2c(=N)n1CCCN1CCOCC1 | u | 11µM* | u | -25 | -20% | -8%
COc1ccc(N(CC(=O)Nc2ccc(S(=O)(=O)N3CCOCC3)cc2)S(=O)(=O)c2ccccc2)cc1 | x | 4µM* | -10% | -17 | -16% | 1%
c1ccc(-c2cn3nc4c(nc3n2)CCCC4)cc1 | -10% | -7% | -10% | 39 | 5.6µM* | -15%
COc1ccc(-n2nnnc2SCC(=O)c2ccc(O)c(O)c2)cc1 | x | u | x | -24 | -10% | -19%
Cc1csc(NC(=O)CS(=O)(=O)Cc2ccccc2)n1 | -12% | 8% | -17% | -71* | 21% | x
Cc1ccc2cc(CCNC(=O)c3ccc(S(=O)(=O)N4CCOCC4)cc3)c(=O)[nH]c2c1 | i | x | -4% | -24 | -19% | 1%
COc1ccc(NC(C)C(=O)Nc2cccc(S(=O)(=O)N3CCOCC3)c2)cc1OC (centres undefined) | x | 13µM* | x | u | u | x
CN(Cc1ccccc1)C(=O)c1[nH]cnc1C(=O)Nc1ccc(Cl)cc1 | u | u | u | -31 | 0% | -16%
Cc1c(O)c(CN2CCCC2)cc2c3c(c(=O)oc12)CCC3 | i | u | -3% | 88 | 4% | u
O=[N+]([O-])c1cc(-c2nc(-c3ccccc3)no2)ccc1N1CCN(c2ccccc2)CC1 | -13% | x | -4% | 8 | -9% | -3%
CC(C)OCCCNC(=O)c1cn(C)c2ccc(S(=O)(=O)N3CCCCCC3)cc2c1=O | -18% | x | -5% | 29 | 3% | 5%
O=C(CSC1=NCCN1)Nc1cccc([N+](=O)[O-])c1 | -21% | -10% | -17% | 13 | 18µM* | 10%
Cc1cc(O)c2c(c1O)C(=O)c1c(O)cc(C)c(O)c1C2=O | -4% | x | 6% | x | -15% | x
O=C(NCCCc1ccccc1)c1ccc(F)cc1 | -18% | 15% | -18% | x | 88% | -28%
C[C@@H]1CCCCO[C@@H](CN(C)Cc2ccc(Cl)c(Cl)c2)[C@@H](C)CN([C@H](C)CO)C(=O)c2cc(NC(=O)CCC(F)(F)F)ccc2O1 | u | x | u | -60* | -21% | x
COc1ccc(C(C)NCCC(c2ccc(OC(C)C)cc2)c2ccccc2OC)cc1 (centres undefined) | u | 10µM* | 11µM* | -97* | -24% | 7%
CC(C)c1ccc(NC(=O)N2CCc3nc(NCc4cccc(Oc5ccccc5)c4)ncc3C2)cc1 | -13% | x | -26% | -87* | -34% | x
SMILES | VACV mCherry inh | HCV inh | Vaccinia Venus | HCMV antiviral | FMDV antiviral | Sm TGR inh
O=C(CCCSc1ccccc1)Nc1nc(-c2ccco2)c(-c2ccco2)s1 | i | u | -8% | 25 | 0% | u
CCOC(=O)C1=C(Cc2ccc(F)cc2)C(=O)c2ccccc2C1=O | x | 7.9µM* | x | 18 | u | u
Cc1cc(-c2nn(-c3ccccc3F)cc2CN2CCC(C(N)=O)CC2)c(C)s1 | x | 7% | x | -13 | -8% | 45µM*
COc1ccc(-c2c(C(C)=O)c(C)nc3sc4c(=N)n(N)cnc4c23)cc1 | 7.1µM* | u | 13µM* | u | -4% | -1%
CCOC(=O)C(C)Sc1nc2c(cnn2-c2ccc(C)cc2)c(=O)[nH]1 (centres undefined) | u | 11µM* | -29% | -28 | -12% | 0%
CC(=O)c1ccc(C(=O)Nc2sc3c(c2C(N)=O)CCN(Cc2ccccc2)C3)cc1 | x | x | x | -74* | x | -1%
Cc1ccc(-c2nnc(Nc3cccc(Cl)c3)c3ccccc23)cc1S(=O)(=O)NCC1CCCO1 (centres undefined) | -21% | x | -22% | -65* | 58% | -35%
O=C(/C(=C/O)N=Nc1cccc(C(F)(F)F)c1)c1ccccc1 | -11% | u | -17% | u | u | 56%
O=C(NCCCN1CCCC1)c1ccc(CSCc2cccc(Cl)c2)o1 | x | 10µM* | x | 8 | -13% | 5%
COc1ccc(CC(N)c2csc(NC(=O)Nc3ccc(F)cc3)n2)cc1 (centres undefined) | -26% | x | -13% | -10 | -33% | x
CCc1ccc2nc(N=C(N)N)nc(C)c2c1 | u | 5µM* | u | -87* | u | -3%
Cn1cnnc1SCCOc1ccc(Cl)cc1 | -19% | 26% | -11% | 48 | -5% | 0%
Cc1ccc(N=C2NC(=O)/C(=C/c3cccn3C)S2)cc1 | x | -16% | x | -40 | 50% | -8%
CN(C)c1ccc(NC(=O)Cn2c(SCc3ccc(F)cc3)nc3cccnc32)cc1 | -8% | x | -8% | 5 | 22% | -1%
Cc1ccc(NC(=O)Cc2ccccc2F)cc1S(=O)(=O)N1CCCCCC1 | x | 11µM* | x | -78* | -11% | 7%
COc1ccccc1N1CCN(CC(=O)Nc2ccc(CN3CCCCC3)cc2)CC1 | -2% | u | -15% | -30 | x | 1%
Cc1ccc(NC(=O)Cn2c(=O)n(CCC(=O)N3CCc4ccccc4C3)c(=O)c3ccccc32)c(C)c1 | -15% | x | -14% | -65* | -9% | -10%

From PubChem BioAssay
